# Reference: PubChem BioAssay (Tox21)
# Results filed as inconclusive are left out. A number with no mark means an inactive call. Active and inactive are the calls of the source. Calls come from the whole dose curve; as a rule, active = well fitted cell-killing curve with a large enough effect in the repeat runs; inconclusive = weak or mixed curves, or effect the other way; inactive = flat fitted curve, though single readings scatter.
# Assay: cAMP Responsive Elements (CRE) small molecule agonists, cell-based qHTS assay: qHTS cell viability counter screen (AID 2060914);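 note: viability read after 3 h of compound exposure; nearly all actives have a fitted effect of over 50% in size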
# Details: CRE-bla HEK293T viability, CellTiter-Glo luminescence, 5 h; series mostly up to 92.4 µM; activity change, negative = cytotoxicity: at the top concentration
# Source text: National Center for Advancing Translational Sciences [NCATS]
# Division of Preclinical Innovation [DPI]
# U.S. Environmental Protection Agency [EPA]
# National Institutes of Environmental Health Sciences [NIEHS]
# National Toxicology Program [NTP]
# U.S. Food and Drug Administration [FDA]
# CREB (cyclic-AMP Responsive Element Binding Protein) is a cellular transcription factor. It binds to certain DNA sequences called cAMP Responsive Elements (CRE) and regulates the transcription of the genes. […] This cell line can be used to find agonists/antagonists of the cyclic AMP signaling pathway. The activation of the report gene under culture conditions can be detected by fluorescence intensity. This cell line has been used to screen the Tox21 10K compound library to identify agonists that induce oxidative stress. The cytotoxicity of the Tox21 compound library against the CRE-bla cell line was tested in parallel by measuring the cell viability using CellTiter-Glo assay (Promega, Madison, WI) in the same wells.
# Tox21 Assay Protocol Summary:
# CRE-bla Hek 293T cells were suspended in assay medium (DMEM containing 10% dialyzed FBS, 0.1 mM NEAA, 1 mM sodium pyruvate and 25 mM HEPES) and dispensed at 2,000 cells/5 uL /well into 1536-well black wall/clear bottom plates using a Multidrop Combi (ThermoFisher Scientific, Waltham, MA) dispenser. After the assay plates were incubated at 37 C/5% CO2 for 18 hrs, 23 nL of compounds dissolved in DMSO, positive controls or DMSO only was transferred to the assay plate by a pintool workstation (Kalypsys, San Diego, CA). After the plates were incubated at 37 C/5% CO2 for 3 hrs, 1 uL of LiveBLAzer B/G FRET substrate (Invitrogen, Carlsbad, CA) was added to each well using Bioraptr Flying Reagent Dispenser (FRD, Aurora Discovery, San Diego, CA). The plates were incubated at room temperature for 2 h, then fluorescence intensities were measured using an Envision plate reader (PerkinElmer, Shelton, CT) at Excitation 405nm, Emission 460nm and 530nm. The % activity was determined from the ratio of 460nm/530nm. For cell viability readout that measures cytotoxicity, 4 uL /well of CellTiter-Glo reagent was added into the assay plates using Bioraptr FRD. After 30 min incubation at room temperature, the luminescence intensity in the assay plates was measured using a ViewLux (PerkinElmer, Shelton, CT) plate reader.
# % is set by controls: 0 for no effect and ±100 for the full control effect.
SMILES,"activity change, negative = cytotoxicity",Potency
COC(=O)COc1ccc(Cl)cc1Cl,-1.72%,
BrCCCCCCBr,-12.3%,
C=C(C)C(=O)OCC1CO1 (stereo not given),,inactive
C[C@]12CC[C@H]3[C@@H](CCC4=CC(=O)CC[C@@H]43)[C@@H]1CC[C@@H]2OC(=O)CCc1ccco1,2.74% [at 42.5 µM],
OCCSSCCO,-5.78%,
CC(=O)[C@H]1CC[C@H]2[C@@H]3CC[C@H]4C[C@](C)(O)CC[C@]4(C)[C@H]3CC[C@]12C,-0.451% [at 42.5 µM],
[Cl-].[Cl-].[Cl-].[Yb+3],13.6%,
CC1=C(C(=O)O)N2C(=O)[C@@H](N)[C@H]2SC1,16% [at 18.9 µM],
[CH3][Sn]([Cl])([Cl])[Cl],,inactive
Oc1c(I)cc(I)cc1I,7.61%,
CC(C)CC(C)N (stereo not given),-1.98%,
BrCCBr,,inactive
CCOC(=O)C1(c2ccccc2)CCN(CCC(C#N)(c2ccccc2)c2ccccc2)CC1,0.0445% [at 42.5 µM],
C=C(C)CN(CC)c1c([N+](=O)[O-])cc(C(F)(F)F)cc1[N+](=O)[O-],-14.6%,
ClC(Cl)C(Cl)(Cl)Cl,0.519%,
CCCCNC(=O)n1c(NC(=O)OC)nc2ccccc21,,inactive
COCCC#N,24.8%,
COP(=S)(OC)Oc1ccc(S(=O)(=O)N(C)C)cc1,,inactive
c1ccc(OCC2CO2)cc1 (stereo not given),-12.3%,
OC[C@@H](O)[C@H]1O[C@@H]2O[C@H](C(Cl)(Cl)Cl)O[C@@H]2[C@H]1O,,inactive

SMILES,"activity change, negative = cytotoxicity",Potency
COc1cc(C[C@@H](C)N)c(OC)cc1Br,-0.891%,
CC12CC1(C)C(=O)N(c1cc(Cl)cc(Cl)c1)C2=O (stereo not given),3.26%,
Nc1ccc(Cc2ccc(N)c(Cl)c2)cc1Cl,-1.37%,
Cc1coc2c1CCC(C)C2 (stereo not given),-1.83%,
CCCN,5.96%,
O=C(NC(=O)c1c(F)cccc1F)Nc1cc(Cl)c(OC(F)(F)C(F)F)c(Cl)c1,-14.2%,
CC[C@H]1C[C@@H]2C[C@H]3c4[nH]c5ccc(OC)cc5c4CCN(C2)[C@@H]13,5.36%,
O=[N+]([O-])c1ccc(Cl)c(Cl)c1,-2.37%,
C#C[C@]1(O)C=C[C@H]2[C@@H]3CCC4=CC(=O)CC[C@@H]4[C@H]3CC[C@@]21CC,-5.07% [at 42.5 µM],
Nc1ccc(-c2ccc(N)c(N)c2)cc1N,,inactive
CCCN(CC)CC1COC2(CCC(C(C)(C)C)CC2)O1 (stereo not given),-1.31%,
CO/C=C(/C(=O)OC)c1ccccc1COc1cccc(C(F)(F)F)n1,-18.3%,
O=C(O)C(Cl)Cl,,inactive
OCCCBr,-0.553%,
CC(C)(C)NC[C@H](O)c1ccc(O)cc1Cl,17.3% [at 42.5 µM],
C[C@]12Cc3cn[nH]c3C[C@@H]1CC[C@@H]1[C@@H]2CC[C@@]2(C)[C@H]1CC[C@]2(C)O,2.11% [at 42.5 µM],
COCC(=O)N(c1c(C)cccc1C)[C@H](C)C(=O)OC,7.55%,
NCCOS(=O)(=O)O,0.351%,
CCCCOC(=O)c1ccccc1C(=O)OCCCC,,inactive
CCNc1nc(NCC)nc(SC)n1,-0.365%,
